Reference: the supplement of paper PMC8975748
Structures can show the parent of a compound that is named as a salt.

Each compound was assayed on Saccharomyces cerevisiae BY4741 SeMeCo community (assay: z-score of subpopulation abundance vs DMSO median, subpopulation auxotrophic for HLM; higher = larger share of this subpopulation than in DMSO controls). Conditions: 10 µM; 24 h; SM minimal medium; subpopulation (auxotrophy): HLM.
Protocol: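 Fluorescent four-plasmid SeMeCo (self-establishing metabolically cooperating S. cerevisiae BY4741 community; plasmids pH-mRuby2, pL-mWasabi, pU-eCFP, pM-TagRFP657) was grown 24 h in minimal SM medium with each Selleck FDA-approved drug at 10 µM in 384-well plates. Cells were fixed and imaged by high-content confocal microscopy. For each auxotrophic subpopulation (and the prototroph), a z-score gives the deviation from the DMSO vehicle-control population median.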

| SMILES | z-score of subpopulation abundance |
| --- | --- |
| CC[C@@]1(O)C(=O)OCc2c1cc1n(c2=O)Cc2cc3cc(O)ccc3nc2-1 [Hydroxy Camptothecine] | 1.86 |
| CC1(C)S[C@@H]2[C@H](NC(=O)Cc3ccccc3)C(=O)N2[C@H]1C(=O)O [Benzathine penicilline] | 0.37 |
| O=c1ccc2cc(O)c(O)cc2o1 [Esculetin] | 1.67 |
| Clc1ccc(COC(Cn2ccnc2)c2ccc(Cl)cc2Cl)cc1 (stereo not given) [Econazole] | 17.3 |
| CCCC1CC(C(=O)NC(C(C)Cl)C2OC(SC)C(O)C(O)C2O)N(C)C1 (stereo not given) [Clindamycin alcoholate] | 0.08 |
| OC(c1ccccc1)(c1ccccc1)C12CC[N+](CCOCc3ccccc3)(CC1)CC2 [Umeclidinium bromide] | 0.44 |
| Cc1ccc(-c2cc(C(F)(F)F)nn2-c2ccc(S(N)(=O)=O)cc2)cc1 [Celecoxib] | -0.37 |
| COCCOC(=O)C1=C(C)NC(C)=C(C(=O)OC/C=C/c2ccccc2)C1c1cccc([N+](=O)[O-])c1 (stereo not given) [Cilnidipine] | -0.44 |
| C[C@@H](O)[C@H]1C(=O)N2C(C(=O)O)=C(S[C@@H]3CN[C@H](C(=O)N(C)C)C3)[C@H](C)[C@H]12 [Meropenem] | -0.34 |
| Cc1c[nH]c(=O)[nH]c1=O [Thymine] | 0.64 |
| O=C1C(N(CO)C(=O)NCO)N(CO)C(=O)N1CO (stereo not given) [Diazolidinyl urea] | -0.27 |
| c1ccc(-c2ccc(C(c3ccccc3)n3ccnc3)cc2)cc1 (stereo not given) [Bifonazole] | 2.32 |
| CCOC(=O)C1=C(C)NC(C)=C(C(=O)OC)C1c1cccc(Cl)c1Cl (stereo not given) [Felodipine] | 8.73 |
| COc1cccc2c1C(=O)c1c(O)c3c(c(O)c1C2=O)C[C@@](O)(C(=O)CO)C[C@@H]3O[C@H]1C[C@H](N)[C@H](O[C@@H]2CCCCO2)[C@H](C)O1 [Pirarubicin] | -1.27 |
| CC(=O)OCC1=C(C(=O)O)N2C(=O)[C@@H](NC(=O)CSc3ccncc3)[C@H]2SC1 [Cephapirin Benzathine] | 0.47 |
| Cc1cc(NS(=O)(=O)c2ccc(N)cc2)nc(C)n1 [sulfaisodimidine] | -0.45 |
| COc1ccccc1OCC(O)CN1CCN(CC(=O)Nc2c(C)cccc2C)CC1 (stereo not given) [Ranolazine] | 0.19 |
| O=C1NC(=O)C(c2ccccc2)(c2ccccc2)N1 [Phenytoin] | -0.09 |
| CCN1CCN(c2cc3c(cc2F)c(=O)c(C(=O)O)cn3C2CC2)CC1 [Enrofloxacin] | 0.21 |
| N[C@@H](C(=O)N[C@@H]1C(=O)N2C(C(=O)O)=C(Cl)CS[C@H]12)c1ccccc1 [Cefaclor] | 0.3 |

| SMILES | z-score of subpopulation abundance |
| --- | --- |
| CC(=O)NC[C@H]1CN(c2ccc(N3CCOCC3)c(F)c2)C(=O)O1 [Linezolid] | -0.75 |
| NC(=O)N1c2ccccc2CC(=O)c2ccccc21 [Oxcarbazepine] | -1.13 |
| OB1OCc2cc(F)ccc21 [Tavaborole (AN-2690)] | 98 |
| Nc1ccc(S(=O)(=O)Nc2cnc3ccccc3n2)cc1 [Sulfaquinoxaline sodium] | -0.05 |
| CCCCCCCCCC(=O)N[C@@H](Cc1c[nH]c2ccccc12)C(=O)N[C@H](CC(N)=O)C(=O)N[C@@H](CC(=O)O)C(=O)N[C@@H]1C(=O)NCC(=O)N[C@@H](CCCN)C(=O)N[C@@H](CC(=O)O)C(=O)N[C@H](C)C(=O)N[C@@H](CC(=O)O)C(=O)NCC(=O)N[C@H](CO)C(=O)N[C@@H]([C@H](C)CC(=O)O)C(=O)N[C@@H](CC(=O)c2ccccc2N)C(=O)O[C@@H]1C [Daptomycin] | 0.48 |
| COc1ccc2c3c1O[C@H]1C[C@@H](O)C=C[C@@]31CCN(C)C2 [Galanthamine] | 1.04 |
| CCN(CC)C(=O)[C@@]1(c2ccccc2)C[C@H]1CN [Levomilnacipran Hydrochloride] | -1.07 |
| CNS(=O)(=O)CCc1ccc2[nH]cc(C3CCN(C)CC3)c2c1 [Naratriptan HCl] | -0.19 |
| C[C@]12CCC(=O)C=C1[C@@H]1C[C@@H]1[C@H]1[C@@H]3[C@@H]4C[C@@H]4[C@@]4(CCC(=O)O4)[C@@]3(C)CC[C@@H]12 [Drospirenone] | 0.31 |
| Oc1c(Br)cc(Br)c2cccnc12 [Broxyquinoline] | 49.4 |
| O=C1OC(CN2CCOCC2)CN1/N=C/c1ccc([N+](=O)[O-])o1 (stereo not given) [Furaltadone HCl] | -0.4 |
| CN(Cc1cnc2nc(N)nc(N)c2n1)c1ccc(C(=O)N[C@@H](CCC(=O)O)C(=O)O)cc1 [Methotrexate] | 8.99 |
| C1CCN2C[C@@H]3C[C@@H](CN4CCCC[C@@H]34)[C@H]2C1 [(-)-Sparteine Sulfate] | -0.86 |
| CC(=O)O[C@H]1C[C@@H]2CC[C@@H]3[C@H](CC[C@@]4(C)[C@H]3C[C@H]([N+]3(C)CCCCC3)[C@@H]4OC(C)=O)[C@@]2(C)C[C@@H]1N1CCCCC1 [Vecuronium Bromide] | -0.5 |
| OC(Cn1cncn1)(Cn1cncn1)c1ccc(F)cc1F [Fluconazole] | -1.07 |
| CSc1nc2cc(Cl)c(Oc3cccc(Cl)c3Cl)cc2[nH]1 [Triclabendazole] | 7.41 |
| CCCCCc1ccc(C)cc1O [Amylmetacresol] | 0.52 |
| CCCN[C@H]1CCc2nc(N)sc2C1 [Pramipexole dihydrochloride] | -0.79 |
| CCc1c(C)[nH]c2c1C(=O)C(CN1CCOCC1)CC2 (stereo not given) [Molindone hydrochloride] | -0.03 |
| Nc1ccc(C(=O)O)c(O)c1 [4-Aminosalicylic acid] | -0.9 |
